{
  "source": "ChEMBL document CHEMBL1157539",
  "about": "“Thousands of chemical starting points for antimalarial lead identification” (Nature, 2010)",
  "format_in_all_cases": "functional",
  "key": {"[1]": {"test_system": "Plasmodium falciparum", "assay": "GSK_TCMDC: Inhibition of Plasmodium falciparum 3D7 in whole red blood cells, using parasite LDH activity as an index of growth. Test compounds present at 2uM"}, "[2]": {"test_system": "Plasmodium falciparum", "assay": "GSK_TCMDC: Inhibition of Plasmodium falciparum Dd2 in whole red blood cells, using parasite LDH activity as an index of growth. Test compounds present at 2uM"}, "[3]": {"test_system": "HepG2", "assay": "GSK_TCMDC: Percent inhibition of human HepG2 cell line. Test compounds present at 10uM."}},
  "data": [
    {"molecule": "O=C(Cc1c[nH]cn1)Nc1ccc(-c2ccc(-c3nc4ccccc4[nH]3)s2)cc1", "values": [
      {"measurement": "Inhibition", "setting": "[1]", "result": 90, "unit": "%"},
      {"measurement": "Inhibition", "setting": "[2]", "result": 34, "unit": "%"},
      {"measurement": "Inhibition", "setting": "[3]", "result": 44, "unit": "%"}
    ]},
    {"molecule": "COCCCNC(=O)[C@H]1CNCCN1C(=O)c1ccccc1.O=C(O)C(F)(F)F", "values": [
      {"measurement": "Inhibition", "setting": "[1]", "result": 97, "unit": "%"},
      {"measurement": "Inhibition", "setting": "[2]", "result": 95, "unit": "%"},
      {"measurement": "Inhibition", "setting": "[3]", "result": 53, "unit": "%"}
    ]},
    {"molecule": "CCOC(=O)c1ccc(N2CCCCC2)c(NC(=O)C(Cl)(Cl)Cl)c1", "values": [
      {"measurement": "Inhibition", "setting": "[1]", "result": 96, "unit": "%"},
      {"measurement": "Inhibition", "setting": "[2]", "result": 97, "unit": "%"},
      {"measurement": "Inhibition", "setting": "[3]", "result": 11, "unit": "%"}
    ]},
    {"molecule": "Cc1cccc2nc(-c3ccc(-c4ccc(CN5CCN(c6cnccn6)CC5)cc4)s3)[nH]c12.O=C(O)C(F)(F)F", "values": [
      {"measurement": "Inhibition", "setting": "[1]", "result": 94, "unit": "%"},
      {"measurement": "Inhibition", "setting": "[2]", "result": 42, "unit": "%"},
      {"measurement": "Inhibition", "setting": "[3]", "result": 11, "unit": "%"}
    ]},
    {"molecule": "O=C(Nc1ccc(-c2ccc(-c3nc4ccccc4[nH]3)cc2)cc1)Nc1ccc(Cl)c(Cl)c1", "values": [
      {"measurement": "Inhibition", "setting": "[1]", "result": 100, "unit": "%"},
      {"measurement": "Inhibition", "setting": "[2]", "result": 100, "unit": "%"},
      {"measurement": "Inhibition", "setting": "[3]", "result": 68, "unit": "%"}
    ]},
    {"molecule": "Cl.Oc1cccc(Nc2nc(NCC3CCCO3)c3ccccc3n2)c1", "note": "(configuration not stated)", "values": [
      {"measurement": "Inhibition", "setting": "[1]", "result": 100, "unit": "%"},
      {"measurement": "Inhibition", "setting": "[2]", "result": 87, "unit": "%"},
      {"measurement": "Inhibition", "setting": "[3]", "result": 0, "unit": "%"}
    ]},
    {"molecule": "Cc1cccc(-c2nc(Nc3ccncc3)c3cc(N(C)C)ccc3n2)n1", "values": [
      {"measurement": "Inhibition", "setting": "[1]", "result": 98, "unit": "%"},
      {"measurement": "Inhibition", "setting": "[2]", "result": 63, "unit": "%"},
      {"measurement": "Inhibition", "setting": "[3]", "result": 5, "unit": "%"}
    ]},
    {"molecule": "CCCCCCCN1CCC(CCNc2ccnc3ccc(OC)cc23)CC1", "values": [
      {"measurement": "Inhibition", "setting": "[1]", "result": 84, "unit": "%"},
      {"measurement": "Inhibition", "setting": "[2]", "result": 86, "unit": "%"},
      {"measurement": "Inhibition", "setting": "[3]", "result": 5, "unit": "%"}
    ]},
    {"molecule": "N#Cc1ccc2c(c1)CN(C1CCC(NC(=O)/C=C/c3cc(C(F)(F)F)cc(C(F)(F)F)c3)CC1)CCC2", "note": "(configuration not stated)", "values": [
      {"measurement": "Inhibition", "setting": "[1]", "result": 95, "unit": "%"},
      {"measurement": "Inhibition", "setting": "[2]", "result": 4, "unit": "%"},
      {"measurement": "Inhibition", "setting": "[3]", "result": 34, "unit": "%"}
    ]},
    {"molecule": "CCCCCCCN1CCC(CC(=O)Nc2ccnc3ccc(OC)cc23)CC1", "values": [
      {"measurement": "Inhibition", "setting": "[1]", "result": 97, "unit": "%"},
      {"measurement": "Inhibition", "setting": "[2]", "result": 52, "unit": "%"},
      {"measurement": "Inhibition", "setting": "[3]", "result": 15, "unit": "%"}
    ]},
    {"molecule": "O=C1C(c2ccccc2)=C(Nc2ccc(OC(F)(F)F)cc2)c2ccccc21", "values": [
      {"measurement": "Inhibition", "setting": "[1]", "result": 96, "unit": "%"},
      {"measurement": "Inhibition", "setting": "[2]", "result": 96, "unit": "%"},
      {"measurement": "Inhibition", "setting": "[3]", "result": 18, "unit": "%"}
    ]},
    {"molecule": "CCOC(=O)c1cnc2c(OC)cc(OC)c(Cl)c2c1Nc1ccccc1", "values": [
      {"measurement": "Inhibition", "setting": "[1]", "result": 99, "unit": "%"},
      {"measurement": "Inhibition", "setting": "[2]", "result": 100, "unit": "%"},
      {"measurement": "Inhibition", "setting": "[3]", "result": 13, "unit": "%"}
    ]},
    {"molecule": "O=C(NCC(c1ccc(C(F)(F)F)cc1)N1CCCC1)c1cc(-c2ccncc2)c(-c2cccc(O)c2)o1.O=C(O)C(F)(F)F", "note": "(configuration not stated)", "values": [
      {"measurement": "Inhibition", "setting": "[1]", "result": 95, "unit": "%"},
      {"measurement": "Inhibition", "setting": "[2]", "result": 53, "unit": "%"},
      {"measurement": "Inhibition", "setting": "[3]", "result": 9, "unit": "%"}
    ]},
    {"molecule": "O=C(/C=C/c1c(Cl)cccc1Cl)NC1CCC(CN2CCC(Cc3cc4ccccc4[nH]3)CC2)CC1", "note": "(configuration not stated)", "values": [
      {"measurement": "Inhibition", "setting": "[1]", "result": 91, "unit": "%"},
      {"measurement": "Inhibition", "setting": "[2]", "result": 17, "unit": "%"},
      {"measurement": "Inhibition", "setting": "[3]", "result": 97, "unit": "%"}
    ]},
    {"molecule": "Cc1cc(CNCCCCCCNCc2cccc([N+](=O)[O-])c2)ccc1O", "values": [
      {"measurement": "Inhibition", "setting": "[1]", "result": 90, "unit": "%"},
      {"measurement": "Inhibition", "setting": "[2]", "result": 0, "unit": "%"},
      {"measurement": "Inhibition", "setting": "[3]", "result": 13, "unit": "%"}
    ]},
    {"molecule": "COc1cc2c(cc1OC)CN(CCCCNC(=O)c1ccc(NC(=O)c3cc(Cl)cc(Cl)c3)cc1)CC2", "values": [
      {"measurement": "Inhibition", "setting": "[1]", "result": 99, "unit": "%"},
      {"measurement": "Inhibition", "setting": "[2]", "result": 75, "unit": "%"},
      {"measurement": "Inhibition", "setting": "[3]", "result": 19, "unit": "%"}
    ]},
    {"molecule": "CC(C)(C)c1ccc(NC(=O)c2ccc(CN3CCCN(Cc4cccc(F)c4)CC3)cc2)cc1.O=C(O)C(F)(F)F", "values": [
      {"measurement": "Inhibition", "setting": "[1]", "result": 90, "unit": "%"},
      {"measurement": "Inhibition", "setting": "[2]", "result": 8, "unit": "%"},
      {"measurement": "Inhibition", "setting": "[3]", "result": 51, "unit": "%"}
    ]},
    {"molecule": "O=C(O)C(F)(F)F.Oc1ccc(CCNc2nc(NCCOc3cccc4ccccc34)nc(N3CCNCC3)n2)cc1", "values": [
      {"measurement": "Inhibition", "setting": "[1]", "result": 96, "unit": "%"},
      {"measurement": "Inhibition", "setting": "[2]", "result": 8, "unit": "%"},
      {"measurement": "Inhibition", "setting": "[3]", "result": 21, "unit": "%"}
    ]},
    {"molecule": "COc1cc2nc(NCCc3ccccc3)nc(NCc3nccs3)c2cc1OC", "values": [
      {"measurement": "Inhibition", "setting": "[1]", "result": 99, "unit": "%"},
      {"measurement": "Inhibition", "setting": "[2]", "result": 93, "unit": "%"},
      {"measurement": "Inhibition", "setting": "[3]", "result": 1, "unit": "%"}
    ]},
    {"molecule": "COC(=O)Cn1c(C2CCN(CC3CCC(NC(=O)/C=C/c4ccc(Cl)c(Cl)c4)CC3)CC2)nc2ccccc21", "note": "(configuration not stated)", "values": [
      {"measurement": "Inhibition", "setting": "[1]", "result": 95, "unit": "%"},
      {"measurement": "Inhibition", "setting": "[2]", "result": 17, "unit": "%"},
      {"measurement": "Inhibition", "setting": "[3]", "result": 12, "unit": "%"}
    ]},
    {"molecule": "Br.N=C1N=C(N)NC2(CCCCC2)N1OCCCOc1cc(Cl)c(Cl)cc1Cl", "values": [
      {"measurement": "Inhibition", "setting": "[1]", "result": 94, "unit": "%"},
      {"measurement": "Inhibition", "setting": "[2]", "result": 98, "unit": "%"},
      {"measurement": "Inhibition", "setting": "[3]", "result": 62, "unit": "%"}
    ]},
    {"molecule": "CCC(CO)NCC(O)Cn1c2ccc(Br)cc2c2cc(Br)ccc21", "note": "(configuration not stated)", "values": [
      {"measurement": "Inhibition", "setting": "[1]", "result": 100, "unit": "%"},
      {"measurement": "Inhibition", "setting": "[2]", "result": 87, "unit": "%"},
      {"measurement": "Inhibition", "setting": "[3]", "result": 18, "unit": "%"}
    ]},
    {"molecule": "COc1cccc(C(O)CNc2ccnc(Nc3cccc(-c4csc(C)n4)c3)n2)c1", "note": "(configuration not stated)", "values": [
      {"measurement": "Inhibition", "setting": "[1]", "result": 99, "unit": "%"},
      {"measurement": "Inhibition", "setting": "[2]", "result": 73, "unit": "%"},
      {"measurement": "Inhibition", "setting": "[3]", "result": 38, "unit": "%"}
    ]},
    {"molecule": "CN1CCCN(Cc2ccc(-c3ccc(NC(=O)c4ccc(Cl)cc4)cc3)cc2)CC1.O=C(O)C(F)(F)F", "values": [
      {"measurement": "Inhibition", "setting": "[1]", "result": 96, "unit": "%"},
      {"measurement": "Inhibition", "setting": "[2]", "result": 67, "unit": "%"},
      {"measurement": "Inhibition", "setting": "[3]", "result": 58, "unit": "%"}
    ]},
    {"molecule": "CSc1nc2nc(C)c(Cc3cccc(C(F)(F)F)c3)c(C)n2n1", "values": [
      {"measurement": "Inhibition", "setting": "[1]", "result": 98, "unit": "%"},
      {"measurement": "Inhibition", "setting": "[2]", "result": 95, "unit": "%"},
      {"measurement": "Inhibition", "setting": "[3]", "result": 4, "unit": "%"}
    ]},
    {"molecule": "CC1(C)CN(CCC2CCC(NC(=O)/C=C/c3ccc(F)cc3F)CC2)Cc2ccc(C#N)cc21.Cl", "note": "(configuration not stated)", "values": [
      {"measurement": "Inhibition", "setting": "[1]", "result": 88, "unit": "%"},
      {"measurement": "Inhibition", "setting": "[2]", "result": 77, "unit": "%"},
      {"measurement": "Inhibition", "setting": "[3]", "result": 39, "unit": "%"}
    ]},
    {"molecule": "Br.CC1(C)NC(N)=NC(=N)N1OCCCc1ccc(Cl)cc1Cl", "values": [
      {"measurement": "Inhibition", "setting": "[1]", "result": 95, "unit": "%"},
      {"measurement": "Inhibition", "setting": "[2]", "result": 95, "unit": "%"},
      {"measurement": "Inhibition", "setting": "[3]", "result": 54, "unit": "%"}
    ]},
    {"molecule": "Cc1cc(OCCCn2ccnc2)ccc1-c1csc(/N=C(\\N)NCc2ccccc2)n1", "values": [
      {"measurement": "Inhibition", "setting": "[1]", "result": 92, "unit": "%"},
      {"measurement": "Inhibition", "setting": "[2]", "result": 42, "unit": "%"},
      {"measurement": "Inhibition", "setting": "[3]", "result": 26, "unit": "%"}
    ]},
    {"molecule": "Cc1cc(N[C@@H](Cc2ccccc2)C(=O)NCc2cccc(F)c2)nc(NCCc2ccccc2)n1.O=C(O)C(F)(F)F", "values": [
      {"measurement": "Inhibition", "setting": "[1]", "result": 100, "unit": "%"},
      {"measurement": "Inhibition", "setting": "[2]", "result": 73, "unit": "%"},
      {"measurement": "Inhibition", "setting": "[3]", "result": 7, "unit": "%"}
    ]}
  ]
}
